These results are taken from publication PMC11102866, “Nucleosome-bound NR5A2 structure reveals pioneer factor mechanism by DNA minor groove anchor competition”.

Assay [1] deals with NR5A2 wild type;histone octamer (Homo sapiens;, UniProt O00482;C0HKE1;Q6ZWY9;P84244;P62806 1-541;2-130;2-126;2-136;2-103, |). In words: SeEN-seq (EMSA of nucleosome library followed by sequencing); 0.8 uM human NR5A2; 20 mM Tris-HCl pH 7.5, 120 mM NaCl, 1 mM MgCl2, 10 uM ZnCl2, 1 mM DTT, 100 ug/ml BSA, room temperature, 30 min; 0.1 uM nucleosome library; high values mean tight binding.

In assay [2] the target is mouse Nr5a2 wild type;histone octamer (Mus musculus;, UniProt P45448;C0HKE1;Q6ZWY9;P84244;P62806 1-560;2-130;2-126;2-136;2-103, |). Nature of the assay: SeEN-seq (EMSA of nucleosome library followed by sequencing); 1.2 uM mouse Nr5a2; 20 mM Tris-HCl pH 7.5, 120 mM NaCl, 1 mM MgCl2, 10 uM ZnCl2, 1 mM DTT, 100 ug/ml BSA, room temperature, 30 min; 0.1 uM nucleosome library; high values mean tight binding. For orientation: Mobility shift assays separate free from complexed probe on a gel.

B1: 53 (nucleosome)
DNA 1: ATCCTGGAGAATCCCGGTGCCGAGGCCGCTCAATTGGTCGTAGACAGCTCTAGCATCAAGGCCACGCACGTACGCGCTGTCCCCCGCGTTTTAACCGCCAAGGGGATTACTCCCTAGTCTCCAGGCACGTGTCAGATATATACATCCTGTGAT
DNA 2: ATCACAGGATGTATATATCTGACACGTGCCTGGAGACTAGGGAGTAATCCCCTTGGCGGTTAAAACGCGGGGGACAGCGCGTACGTGCGTGGCCTTGATGCTAGAGCTGTCTACGACCAATTGAGCGGCCTCGGCACCGGGATTCTCCAGGAT
modifications: reconstituted with mouse histones H2A, H2B, H3.3 and H4
With B1, the binding signal is 1.03 log2 enrichment (bound/unbound, relative to Widom 601) in assay [1] and 1.17 log2 enrichment (bound/unbound, relative to Widom 601) in assay [2].

B2: 54 (nucleosome)
DNA 1: ATCCTGGAGAATCCCGGTGCCGAGGCCGCTCAATTGGTCGTAGACAGCTCTAGCACTCAAGGCCAGCACGTACGCGCTGTCCCCCGCGTTTTAACCGCCAAGGGGATTACTCCCTAGTCTCCAGGCACGTGTCAGATATATACATCCTGTGAT
DNA 2: ATCACAGGATGTATATATCTGACACGTGCCTGGAGACTAGGGAGTAATCCCCTTGGCGGTTAAAACGCGGGGGACAGCGCGTACGTGCTGGCCTTGAGTGCTAGAGCTGTCTACGACCAATTGAGCGGCCTCGGCACCGGGATTCTCCAGGAT
modifications: reconstituted with mouse histones H2A, H2B, H3.3 and H4
B2: the binding signal in assay [1] was 0.993 log2 enrichment (bound/unbound, relative to Widom 601); in assay [2], 1 log2 enrichment (bound/unbound, relative to Widom 601).

B3: 56 (nucleosome)
DNA 1: ATCCTGGAGAATCCCGGTGCCGAGGCCGCTCAATTGGTCGTAGACAGCTCTAGCACCGTCAAGGCCAACGTACGCGCTGTCCCCCGCGTTTTAACCGCCAAGGGGATTACTCCCTAGTCTCCAGGCACGTGTCAGATATATACATCCTGTGAT
DNA 2: ATCACAGGATGTATATATCTGACACGTGCCTGGAGACTAGGGAGTAATCCCCTTGGCGGTTAAAACGCGGGGGACAGCGCGTACGTTGGCCTTGACGGTGCTAGAGCTGTCTACGACCAATTGAGCGGCCTCGGCACCGGGATTCTCCAGGAT
modifications: reconstituted with mouse histones H2A, H2B, H3.3 and H4
As to B3, the binding signal was 0.684 log2 enrichment (bound/unbound, relative to Widom 601) in assay [1] and 0.45 log2 enrichment (bound/unbound, relative to Widom 601) in assay [2].

B4: 57 (nucleosome)
DNA 1: ATCCTGGAGAATCCCGGTGCCGAGGCCGCTCAATTGGTCGTAGACAGCTCTAGCACCGCTCAAGGCCACGTACGCGCTGTCCCCCGCGTTTTAACCGCCAAGGGGATTACTCCCTAGTCTCCAGGCACGTGTCAGATATATACATCCTGTGAT
DNA 2: ATCACAGGATGTATATATCTGACACGTGCCTGGAGACTAGGGAGTAATCCCCTTGGCGGTTAAAACGCGGGGGACAGCGCGTACGTGGCCTTGAGCGGTGCTAGAGCTGTCTACGACCAATTGAGCGGCCTCGGCACCGGGATTCTCCAGGAT
modifications: reconstituted with mouse histones H2A, H2B, H3.3 and H4
With B4, the binding signal was 0.552 log2 enrichment (bound/unbound, relative to Widom 601) in assay [1] and 0.504 log2 enrichment (bound/unbound, relative to Widom 601) in assay [2].

B5: 55 (nucleosome)
DNA 1: ATCCTGGAGAATCCCGGTGCCGAGGCCGCTCAATTGGTCGTAGACAGCTCTAGCACCTCAAGGCCACACGTACGCGCTGTCCCCCGCGTTTTAACCGCCAAGGGGATTACTCCCTAGTCTCCAGGCACGTGTCAGATATATACATCCTGTGAT
DNA 2: ATCACAGGATGTATATATCTGACACGTGCCTGGAGACTAGGGAGTAATCCCCTTGGCGGTTAAAACGCGGGGGACAGCGCGTACGTGTGGCCTTGAGGTGCTAGAGCTGTCTACGACCAATTGAGCGGCCTCGGCACCGGGATTCTCCAGGAT
modifications: reconstituted with mouse histones H2A, H2B, H3.3 and H4
Take B5: the binding signal in assay [1] is 1.2 log2 enrichment (bound/unbound, relative to Widom 601); in assay [2] it was 0.957 log2 enrichment (bound/unbound, relative to Widom 601).

B6: 59 (nucleosome)
DNA 1: ATCCTGGAGAATCCCGGTGCCGAGGCCGCTCAATTGGTCGTAGACAGCTCTAGCACCGCTTTCAAGGCCATACGCGCTGTCCCCCGCGTTTTAACCGCCAAGGGGATTACTCCCTAGTCTCCAGGCACGTGTCAGATATATACATCCTGTGAT
DNA 2: ATCACAGGATGTATATATCTGACACGTGCCTGGAGACTAGGGAGTAATCCCCTTGGCGGTTAAAACGCGGGGGACAGCGCGTATGGCCTTGAAAGCGGTGCTAGAGCTGTCTACGACCAATTGAGCGGCCTCGGCACCGGGATTCTCCAGGAT
modifications: reconstituted with mouse histones H2A, H2B, H3.3 and H4
As for B6, the binding signal in assay [1] is 0.92 log2 enrichment (bound/unbound, relative to Widom 601); in assay [2], 0.823 log2 enrichment (bound/unbound, relative to Widom 601).

B7: 58 (nucleosome)
DNA 1: ATCCTGGAGAATCCCGGTGCCGAGGCCGCTCAATTGGTCGTAGACAGCTCTAGCACCGCTTCAAGGCCAGTACGCGCTGTCCCCCGCGTTTTAACCGCCAAGGGGATTACTCCCTAGTCTCCAGGCACGTGTCAGATATATACATCCTGTGAT
DNA 2: ATCACAGGATGTATATATCTGACACGTGCCTGGAGACTAGGGAGTAATCCCCTTGGCGGTTAAAACGCGGGGGACAGCGCGTACTGGCCTTGAAGCGGTGCTAGAGCTGTCTACGACCAATTGAGCGGCCTCGGCACCGGGATTCTCCAGGAT
modifications: reconstituted with mouse histones H2A, H2B, H3.3 and H4
With B7, the binding signal is 0.651 log2 enrichment (bound/unbound, relative to Widom 601) in assay [1] and 0.747 log2 enrichment (bound/unbound, relative to Widom 601) in assay [2].

B8: 60 (nucleosome)
DNA 1: ATCCTGGAGAATCCCGGTGCCGAGGCCGCTCAATTGGTCGTAGACAGCTCTAGCACCGCTTATCAAGGCCAACGCGCTGTCCCCCGCGTTTTAACCGCCAAGGGGATTACTCCCTAGTCTCCAGGCACGTGTCAGATATATACATCCTGTGAT
DNA 2: ATCACAGGATGTATATATCTGACACGTGCCTGGAGACTAGGGAGTAATCCCCTTGGCGGTTAAAACGCGGGGGACAGCGCGTTGGCCTTGATAAGCGGTGCTAGAGCTGTCTACGACCAATTGAGCGGCCTCGGCACCGGGATTCTCCAGGAT
modifications: reconstituted with mouse histones H2A, H2B, H3.3 and H4
For the molecule B8, the binding signal is 0.819 log2 enrichment (bound/unbound, relative to Widom 601) in assay [1] and 0.573 log2 enrichment (bound/unbound, relative to Widom 601) in assay [2].
